DT40 TDP1 no CPT – qHTS for Inhibitors of human tyrosyl-DNA phosphodiesterase 1 (TDP1): qHTS in cells in absence of CPT; DT40 Tdp1-/- hTDP1 cells, no CPT, ATP luminescence, 48 h; Potency, µM (highest dose often 46.2 µM), inactives show at the top dose activity change, negative = growth inhibition, usual class: inhibitors; 420,000 compounds, 15% hits; AID 686978, 2013; further: potency means the concentration at half of the fitted maximal effect; nearly all actives have a fitted effect of over 55% in size
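Chicken DT40 Tdp1-/- cells stably complemented with human TDP1 were seeded at 400 cells/well with DMSO in place of 20 nM camptothecin. After compound pinning, cells grew at least 48 hr at 37 °C; viability read by CellTiter-Glo luminescence.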
VP16 counter – Gal4-VP16 reporter inhibition counter-screen; 310,000 compounds, 3.5% hits; Drosophila S2 Gal4-VP16 UAS-luciferase, luminescence, 20 h; Potency, µM (highest dose often 53.6 µM), inactives show at the highest dose activity, negative = inhibition, hits mostly inhibitors; AID 2546;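 further: Gal4-VP16 expression switched on by copper sulfate through the metallothionein promoter; potency means the concentration at half of the fitted maximal effect; nearly all actives have a fitted effect of over 50% in size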
IL-1B inflam inh – inflammasome signaling inhibition, IL-1 beta readout | 360,000 compounds, 4.7% hits | AID 743279 | THP-1 LPS/ATP IL-1B secretion, AlphaLISA, 16 h; stronger effect = lower value | activity change, % at 57.5 µM; in the data active means activity change below about -50%; inconclusive means mostly about -30% to -49%
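THP-1 cells pretreated 1 hr with compounds (up to 57.5 uM final), then stimulated with LPS (250 ng/mL final) plus ATP (1.25 mM final); secreted IL-1B measured by AlphaLISA after 16 hr, decreased signal indicating inhibition.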
RORgamma inh – blocks mouse ROR gamma transcriptional activity. Drosophila S2 Gal4-RORgamma UAS-luciferase reporter, 20 h. 310,000 compounds, 5.4% hits. Potency, µM (doses to about 53.6 µM), for the others: top-dose activity change, negative = inhibition, most hits filed as inhibitors. AID 2551; further: potency means the concentration at half of the fitted maximal effect; nearly all actives have a fitted effect of over 60% in size
Target sequence (P51450 whole entry, looked up, the tested form may be a part): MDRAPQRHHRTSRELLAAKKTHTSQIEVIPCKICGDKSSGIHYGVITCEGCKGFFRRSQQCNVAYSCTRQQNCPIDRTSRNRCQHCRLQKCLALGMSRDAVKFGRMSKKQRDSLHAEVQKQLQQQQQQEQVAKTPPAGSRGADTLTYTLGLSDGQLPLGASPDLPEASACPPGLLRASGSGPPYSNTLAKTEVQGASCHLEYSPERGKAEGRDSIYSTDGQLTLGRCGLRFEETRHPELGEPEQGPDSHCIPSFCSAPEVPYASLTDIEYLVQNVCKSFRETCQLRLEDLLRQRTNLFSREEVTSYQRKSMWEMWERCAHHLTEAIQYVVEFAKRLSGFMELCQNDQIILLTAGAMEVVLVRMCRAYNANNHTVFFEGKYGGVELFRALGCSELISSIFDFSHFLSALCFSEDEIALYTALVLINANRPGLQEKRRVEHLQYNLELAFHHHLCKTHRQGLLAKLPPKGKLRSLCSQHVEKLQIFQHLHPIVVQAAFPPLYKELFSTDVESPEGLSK
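Read-out: Photinus luciferase luminescence; inhibitors lower reporter signal. Insect Schneider cells with Gal4-ROR gamma fusion under metallothionein promoter, UAS reporter; 700 uM final copper sulfate induction, 20 hr, ambient temperature.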
DT40 TDP1 CPT – growth inhibition of DT40 Tdp1-/-;hTDP1 cells with camptothecin (screen for TDP1 inhibitors); Potency, µM (doses to about 46.2 µM), for inactives: top-dose activity change, negative = growth inhibition, actives largely listed as inhibitors; 420,000 compounds, 12% hits; chicken DT40 Tdp1-/-;hTDP1 cells + 20 nM CPT, ATP luminescence, 48 h; AID 686979; further: potency means the concentration at half of the fitted maximal effect; nearly all actives have a fitted effect of over 55% in size
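Chicken DT40 Tdp1-/- cells complemented with human TDP1, 400 cells/well, exposed to compounds plus 20 nM camptothecin for at least 48 h at 37 C; viability read as ATP content by CellTiter-Glo luminescence.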
ELG1 DNA repair – blocks ELG1-dependent DNA repair in HEK293T cells; Potency, µM (series often up to 46.1 µM), for inactives: at the top dose activity change, negative = inhibition, usual class: inhibitors; 330,000 compounds, 2.3% hits; HEK293T ELG1-luciferase reporter, luminescence, 16 h; DNA damage induced by 5-fluorouridine; further: potency means the concentration at half of the fitted maximal effect; nearly all actives have a fitted effect of over 55% in size
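HEK293T cells expressing luciferase-tagged ELG1 (2,000/well) received 5-Fluorouridine plus compound or DMSO for 16 hr at 37 °C. Luciferase was read by ONE-Glo luminescence after 30 min at room temperature.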
The depositor's hits bear a star; i = inactive; u = inconclusive; x = no result given. Sampled rows, rich in hits. Any-hit rate of the full collection: about 21%. Unless noted, the call rests on the fitted dose curve; in most records, active means well fitted curve in the direction sought with a large enough effect; inconclusive means small, poorly fitted or top-dose-only effect, or another doubt; inactive means no such curve, though single readings can be large; an effect the other way counts as inactive or inconclusive. On the % scale 0 is the no-effect control and ±100 the full control effect.

SMILES	DT40 TDP1 no CPT	VP16 counter	IL-1B inflam inh	RORgamma inh	DT40 TDP1 CPT	ELG1 DNA repair
Cc1cc(=O)nc2c3ccccc3n(CC(=O)NC(C)c3ccc4c(c3)OCCO4)n12 (stereo not given)	-17%	-8%	29	3%	u	14%
CCOc1ccccc1N(C)C(=O)CCS(=O)(=O)c1ccc2c(c1)NC(=O)C(C)S2 (stereo not given)	21µM*	-7%	6	26%	u	-14%
COc1ccc(CCN(CC(=O)NC2CCCC2)C(=O)Cn2nnc(-c3ccc(C)o3)n2)cc1OC	-1%	2%	0	24%	1%	u
O=C(/C=C/c1ccc(S(=O)(=O)N2CCOCC2)cc1)NC(=S)Nc1ccc(N2CCOCC2)cc1	u	-16%	-76*	5.6µM*	4%	-4%
Cc1cn2c(=O)cc(COc3ccc(NC(=O)c4ccccc4C)cc3)nc2s1	-5%	x	x	x	-10%	x
COc1ccccc1CCN=C(N)NS(=O)(=O)c1ccc(F)cc1	u	6%	i	-17%	u	-13%
O=C(CCS(=O)(=O)c1ccc(F)cc1)Nc1nccs1	u	x	8	x	u	x
COc1ccc(Cc2nc3ccc(C(=O)NCCc4ccccc4)cc3o2)cc1	u	x	x	x	26µM*	x
S=C(Nc1ccc(Cl)cc1)Nc1cccc2cnccc12	23µM*	-1%	u	-20%	u	u
CCC1(CC)NC(=O)N(CC(=O)OCC(=O)Nc2ccc(OC(F)(F)F)cc2)C1=O	15%	x	-16	x	-21%	13%
Cc1cccc(NCc2n[nH]c(=S)n2-c2ccccc2)c1	-7%	-18%	-4	10µM*	4%	-1%
Cc1ccc(C)c(NC(=O)C2CCCN(S(=O)(=O)c3c(C)nn(C)c3C)C2)c1 (stereo not given)	18µM*	12%	23	12%	u	9%
COc1ccc(C(=O)NC(C)C2CC3CCC2C3)c(OC)c1 (stereo not given)	21µM*	-7%	-3	8%	23µM*	-13%
O=C(c1ccccc1Br)N1CCC(c2nc3ccccc3s2)CC1	29µM*	-3%	-17	9%	u	u
O=C1C=CC(=O)N1CCCCCCCCCCN1C(=O)C=CC1=O	1.3µM*	x	-87*	x	0.58µM*	x
O=C(O)CSc1nc2ccccc2o1	-6%	4%	0	-6%	6%	0%
O=C(N/N=C\c1ccncc1)c1ccc(Br)s1	-8%	0%	-4	1%	-21%	u
Cc1ccc(-c2cc(C(=O)Oc3ccccc3)c3cc(C)ccc3n2)cc1	-8%	x	x	x	7%	x
Cc1ccc(NC(=O)Cn2c(=O)c(C)nc3ccccc32)cc1	-8%	4%	31	31%	-6%	8%
N/C(=N\OS(=O)(=O)c1ccccc1)c1ccccn1	u	3%	20	13%	u	u
CCOc1ccc(NC(=O)C2CCCN(S(=O)(=O)c3cccc4nsnc34)C2)cc1 (stereo not given)	16µM*	-11%	13	44%	23µM*	23µM*
CCCCOC(=O)c1c(N)n(-c2ccc(OC)cc2OC)c2nc3ccccc3nc12	16µM*	x	x	x	12µM*	x
CC1CCN(S(=O)(=O)N2CCC(C(=O)NCc3cccnc3)CC2)CC1	2%	4%	11	1%	-26%	14%
CCN(C(=O)Cn1nc(C)n2c(cc3cc(C)ccc32)c1=O)c1ccccc1	u	0%	-51*	12%	u	18%
COc1ccc(OC)c(NC(=O)CC2C(=O)NCCN2C(=O)Nc2cccc(Cl)c2)c1 (stereo not given)	-14%	13%	-66*	2%	u	u
SMILES	DT40 TDP1 no CPT	VP16 counter	IL-1B inflam inh	RORgamma inh	DT40 TDP1 CPT	ELG1 DNA repair
NCC(O)c1ccc(O)c(O)c1 (stereo not given)	11%	x	17	x	3%	x
c1ccc2c(-c3nc4ccccc4[nH]3)cccc2c1	4.6µM*	x	35	x	9.2µM*	x
CC(=O)NS(=O)(=O)c1ccc(NC(=O)c2cccc3ccccc23)cc1	-23%	x	5	x	-25%	x
CC(=O)c1ccc(N2CCN(Cc3nc(Cc4ccccc4)no3)CC2)cc1	16µM*	u	13	3.5µM*	u	u
O=c1[nH]c(=O)c2nc3c4ccccc4c4ccccc4c3nc2[nH]1	5.2µM*	-12%	-7	0%	8.2µM*	u
CC(=O)C1=CCC(c2ccccc2)N(S(=O)(=O)c2ccccc2)C1 (stereo not given)	18µM*	x	-1	x	29µM*	x
CCOC(=O)C1CCCN(S(=O)(=O)c2cc(C(=O)OC)n(C)c2)C1 (stereo not given)	16µM*	16µM*	20	42%	16µM*	-16%
CC(C)c1ccc(NC(=O)Nc2nc(C(N)c3ccccc3)cs2)cc1 (stereo not given)	23µM*	x	-94*	x	u	x
C[C@@]12C(=O)Nc3ccccc3C(=O)N1[C@H]1c3cc(Br)ccc3OC[C@@H]1[C@@H]2c1ccccc1	u	x	-5	x	u	u
CCNc1nc2c(c(=O)n(C)c(=O)n2C)n1CCCc1ccccc1	5.8µM*	11µM*	-9	u	12µM*	u
OCCN1CC(O)C(O)C(O)C1CO (stereo not given)	x	-9%	x	16%	x	x
O=C(Cn1c(=O)n(CCC(=O)N2CCc3ccccc3C2)c(=O)c2ccccc21)NCC1CCCO1 (stereo not given)	-17%	-4%	-7	-5%	-5%	-7%
CCCC[C@@H]1CNC(=S)N1CCc1cccc(F)c1	u	4µM*	-12	1.4µM*	-74%	-2%
CCCCC(=O)Nc1ccc(NCc2ccc(C)s2)cc1	3.7µM*	15%	-13	-11%	u	-3%
COc1ccccc1N1CCN(CC(=O)Nc2nccs2)CC1	-15%	-6%	24	-6%	7%	-24%
CNc1nc(SC)n(C)c(=O)c1N=O	x	4%	x	-4%	x	u
CC(=O)N1CCc2cc(S(=O)(=O)NC(C(=O)Nc3ccc(C)cc3C)C(C)C)ccc21 (stereo not given)	u	x	x	x	-4%	x
